Common to all, as to assay: DAPPL (digital affinity profiling via proximity ligation, sequencing); 10 mM Tris-HCl pH 7.5, 50 mM NaCl, 1 mM DTT, 4% glycerol, room temperature, 30 min; GST-TFs on glutathione beads, 16-mer random dsDNA library, 0.1% formaldehyde crosslink after washing; high values mean tight binding
Assay [1] concerns the target T1, FEV (Homo sapiens, UniProt Q99581 1-238).
T1 sequence: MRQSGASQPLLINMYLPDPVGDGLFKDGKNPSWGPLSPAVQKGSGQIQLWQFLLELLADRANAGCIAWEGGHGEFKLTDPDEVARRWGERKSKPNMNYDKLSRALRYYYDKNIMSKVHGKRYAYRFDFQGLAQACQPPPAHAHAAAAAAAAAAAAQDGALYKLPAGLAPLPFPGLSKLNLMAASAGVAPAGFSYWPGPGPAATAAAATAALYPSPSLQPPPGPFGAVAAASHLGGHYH
The following applies: protein: recombinant; tags: N-terminal GST; dsDNA, one strand shown. In outline:
(§1)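 Binding signal is each hexamer's read frequency for a factor divided by its frequency in the tag-only sample. The factors were GST-fused human transcription factors from yeast, captured on glutathione beads, DNA-barcoded and pooled with that sample. Pools were incubated with 200 nmole of a random double-stranded 16-mer DNA library in Tris/NaCl/DTT/glycerol buffer at room temperature for 30 min, then washed, crosslinked with 0.1% formaldehyde, proximity-ligated with BsaI/T4 ligase (1 h, 37 °C), PCR-amplified and sequenced on an Illumina NextSeq500.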

Assay [2] has as its target ETV5 (Homo sapiens, UniProt P41161 1-510). The following applies: protein: recombinant; tags: N-terminal GST; dsDNA, one strand shown. In outline:
as §1

Assay [3] concerns the target HSF1 (Homo sapiens, UniProt Q00613 1-529). The following applies: protein: recombinant; tags: N-terminal GST; chain copies: 3; dsDNA, one strand shown. In outline:
as §1

Assay [4] deals with T2, SPIC (Homo sapiens, UniProt Q8N5J4 1-248).
T2 sequence: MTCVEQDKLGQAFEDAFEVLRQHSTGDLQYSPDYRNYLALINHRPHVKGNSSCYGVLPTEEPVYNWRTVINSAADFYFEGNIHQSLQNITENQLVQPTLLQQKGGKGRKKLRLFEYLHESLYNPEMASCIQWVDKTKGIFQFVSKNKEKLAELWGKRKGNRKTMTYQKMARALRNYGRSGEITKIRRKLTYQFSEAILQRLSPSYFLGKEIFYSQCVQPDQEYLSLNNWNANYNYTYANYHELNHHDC
The following applies: protein: recombinant; tags: N-terminal GST; dsDNA, one strand shown. The gist of the method: as §1

Assay [5] has as its target ELF4 (Homo sapiens, UniProt Q99607 1-663). To be noted: protein: recombinant; tags: N-terminal GST; dsDNA, one strand shown. The gist of the method:
as §1

In assay [6] the target is T3, ELK4 (Homo sapiens, UniProt P28324-2 1-405).
T3 sequence: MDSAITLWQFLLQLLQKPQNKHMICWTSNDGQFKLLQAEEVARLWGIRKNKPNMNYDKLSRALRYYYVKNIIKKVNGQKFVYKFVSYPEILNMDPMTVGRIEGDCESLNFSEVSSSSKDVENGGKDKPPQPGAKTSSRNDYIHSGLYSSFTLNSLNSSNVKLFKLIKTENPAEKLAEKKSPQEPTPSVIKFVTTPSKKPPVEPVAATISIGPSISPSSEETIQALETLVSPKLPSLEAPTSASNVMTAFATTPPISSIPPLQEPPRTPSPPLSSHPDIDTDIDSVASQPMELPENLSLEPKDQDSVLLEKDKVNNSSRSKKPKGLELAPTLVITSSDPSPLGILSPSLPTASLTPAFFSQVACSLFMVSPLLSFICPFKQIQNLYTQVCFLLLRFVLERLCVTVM
To be noted: protein: recombinant; tags: N-terminal GST; dsDNA, one strand shown. In outline:
as §1

Assay [7] deals with T4, ETV2 (Homo sapiens, UniProt O00321 1-342).
T4 sequence: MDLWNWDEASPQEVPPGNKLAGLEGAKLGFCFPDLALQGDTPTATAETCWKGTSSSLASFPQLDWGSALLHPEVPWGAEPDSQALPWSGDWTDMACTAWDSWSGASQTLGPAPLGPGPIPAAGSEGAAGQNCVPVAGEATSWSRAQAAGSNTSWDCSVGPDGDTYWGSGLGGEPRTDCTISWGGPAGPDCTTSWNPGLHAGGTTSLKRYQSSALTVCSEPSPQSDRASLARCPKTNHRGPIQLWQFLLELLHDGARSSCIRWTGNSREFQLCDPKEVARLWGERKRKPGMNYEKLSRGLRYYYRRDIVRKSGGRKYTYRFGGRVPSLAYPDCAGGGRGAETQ
The following applies: protein: recombinant; tags: N-terminal GST; dsDNA, one strand shown. In outline:
as §1

The target of assay [8] is T5, ELF3 (Homo sapiens, UniProt P78545 1-371).
T5 sequence: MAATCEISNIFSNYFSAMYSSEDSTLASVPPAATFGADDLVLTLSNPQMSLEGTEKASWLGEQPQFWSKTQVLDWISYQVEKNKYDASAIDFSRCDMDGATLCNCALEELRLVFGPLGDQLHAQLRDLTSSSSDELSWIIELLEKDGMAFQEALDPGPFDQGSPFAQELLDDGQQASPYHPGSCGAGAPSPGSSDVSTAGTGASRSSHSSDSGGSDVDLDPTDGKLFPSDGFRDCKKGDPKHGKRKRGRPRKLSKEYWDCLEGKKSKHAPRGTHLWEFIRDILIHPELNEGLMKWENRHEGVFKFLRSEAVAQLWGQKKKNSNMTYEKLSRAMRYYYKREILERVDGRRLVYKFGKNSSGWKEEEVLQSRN
The following applies: protein: recombinant; tags: N-terminal GST; dsDNA, one strand shown. The gist of the method: as §1

For assay [9], the target named is CRX (Homo sapiens, UniProt O43186 1-299). The following applies: protein: recombinant; tags: N-terminal GST; dsDNA, one strand shown. The gist of the method:
as §1

Assay [10] concerns the target ETV1 (Homo sapiens, UniProt P50549 1-477). To be noted: protein: recombinant; tags: N-terminal GST; dsDNA, one strand shown. The gist of the method: as §1
For assay [11], the target named is T6, ERF (Homo sapiens, UniProt P50548 1-548).
T6 sequence: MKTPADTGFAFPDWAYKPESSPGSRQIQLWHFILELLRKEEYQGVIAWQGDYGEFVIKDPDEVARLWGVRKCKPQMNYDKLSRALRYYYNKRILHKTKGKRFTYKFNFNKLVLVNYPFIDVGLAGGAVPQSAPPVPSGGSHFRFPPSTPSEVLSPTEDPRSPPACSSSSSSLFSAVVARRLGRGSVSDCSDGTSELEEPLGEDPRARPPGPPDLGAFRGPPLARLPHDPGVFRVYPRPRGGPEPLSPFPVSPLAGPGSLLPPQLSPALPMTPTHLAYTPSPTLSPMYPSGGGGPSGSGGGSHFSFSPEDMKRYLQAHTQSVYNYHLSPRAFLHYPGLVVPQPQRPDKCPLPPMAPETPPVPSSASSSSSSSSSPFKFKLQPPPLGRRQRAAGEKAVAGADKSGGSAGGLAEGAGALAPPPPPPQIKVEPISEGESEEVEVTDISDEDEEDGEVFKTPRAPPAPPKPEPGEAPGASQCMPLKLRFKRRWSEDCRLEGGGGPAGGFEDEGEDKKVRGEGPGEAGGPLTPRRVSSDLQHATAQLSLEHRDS
The following applies: protein: recombinant; tags: N-terminal GST; dsDNA, one strand shown. In outline:
as §1

Assay [12] addresses T7, ETV3L (Homo sapiens, UniProt Q6ZN32 1-361).
T7 sequence: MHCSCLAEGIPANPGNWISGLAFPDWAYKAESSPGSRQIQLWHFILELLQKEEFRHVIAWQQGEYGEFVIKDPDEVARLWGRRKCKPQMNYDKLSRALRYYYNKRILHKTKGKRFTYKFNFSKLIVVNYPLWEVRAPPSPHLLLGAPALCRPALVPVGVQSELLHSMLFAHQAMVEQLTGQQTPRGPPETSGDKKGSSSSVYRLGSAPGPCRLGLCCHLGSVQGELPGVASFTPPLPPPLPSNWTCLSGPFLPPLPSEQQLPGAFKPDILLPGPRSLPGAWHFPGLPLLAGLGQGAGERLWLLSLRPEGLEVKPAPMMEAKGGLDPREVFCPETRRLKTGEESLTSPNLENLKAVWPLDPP
To be noted: protein: recombinant; tags: N-terminal GST; dsDNA, one strand shown. The gist of the method:
as §1

For assay [13], the target named is T8, ETS2 (Homo sapiens, UniProt P15036 1-469).
T8 sequence: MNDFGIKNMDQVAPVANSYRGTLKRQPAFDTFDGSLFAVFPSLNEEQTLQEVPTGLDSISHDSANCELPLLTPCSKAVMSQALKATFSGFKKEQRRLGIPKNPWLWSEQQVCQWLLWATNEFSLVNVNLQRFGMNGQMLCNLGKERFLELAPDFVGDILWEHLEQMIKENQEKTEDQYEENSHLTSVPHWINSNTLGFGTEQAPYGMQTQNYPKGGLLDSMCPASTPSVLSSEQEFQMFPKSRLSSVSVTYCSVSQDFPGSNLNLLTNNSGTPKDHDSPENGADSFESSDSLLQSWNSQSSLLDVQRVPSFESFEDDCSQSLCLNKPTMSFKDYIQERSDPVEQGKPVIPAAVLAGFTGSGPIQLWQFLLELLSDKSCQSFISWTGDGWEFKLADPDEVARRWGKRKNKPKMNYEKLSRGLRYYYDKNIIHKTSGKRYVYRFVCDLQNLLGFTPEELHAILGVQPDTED
The following applies: protein: recombinant; tags: N-terminal GST; dsDNA, one strand shown. The gist of the method: as §1

Assay [14] deals with T9, SPDEF (Homo sapiens, UniProt O95238 1-335).
T9 sequence: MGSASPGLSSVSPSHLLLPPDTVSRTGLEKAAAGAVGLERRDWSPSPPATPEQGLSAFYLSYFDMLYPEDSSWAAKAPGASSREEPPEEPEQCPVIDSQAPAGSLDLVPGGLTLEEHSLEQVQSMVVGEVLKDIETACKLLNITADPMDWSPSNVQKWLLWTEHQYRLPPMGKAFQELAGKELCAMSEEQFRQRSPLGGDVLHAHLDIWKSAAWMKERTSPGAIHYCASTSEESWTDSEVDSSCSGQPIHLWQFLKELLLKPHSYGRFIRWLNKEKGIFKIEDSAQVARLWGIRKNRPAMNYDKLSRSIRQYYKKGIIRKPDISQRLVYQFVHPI
The following applies: protein: recombinant; tags: N-terminal GST; dsDNA, one strand shown. The gist of the method: as §1

Assay [15] concerns the target T10, ETV7 (Homo sapiens, UniProt Q9Y603 1-341).
T10 sequence: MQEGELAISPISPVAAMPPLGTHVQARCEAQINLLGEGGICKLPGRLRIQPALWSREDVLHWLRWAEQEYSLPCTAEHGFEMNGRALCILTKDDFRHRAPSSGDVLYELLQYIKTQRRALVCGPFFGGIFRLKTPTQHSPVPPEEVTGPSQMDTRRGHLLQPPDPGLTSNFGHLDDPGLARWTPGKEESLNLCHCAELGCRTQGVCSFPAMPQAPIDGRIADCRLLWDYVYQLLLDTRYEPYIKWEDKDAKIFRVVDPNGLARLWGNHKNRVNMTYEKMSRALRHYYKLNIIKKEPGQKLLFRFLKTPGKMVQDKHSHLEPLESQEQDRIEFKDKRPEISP
To be noted: protein: recombinant; tags: N-terminal GST; dsDNA, one strand shown. The gist of the method:
as §1

Assay [16] has as its target T11, ELF5 (Homo sapiens, UniProt Q9UKW6-2 1-255).
T11 sequence: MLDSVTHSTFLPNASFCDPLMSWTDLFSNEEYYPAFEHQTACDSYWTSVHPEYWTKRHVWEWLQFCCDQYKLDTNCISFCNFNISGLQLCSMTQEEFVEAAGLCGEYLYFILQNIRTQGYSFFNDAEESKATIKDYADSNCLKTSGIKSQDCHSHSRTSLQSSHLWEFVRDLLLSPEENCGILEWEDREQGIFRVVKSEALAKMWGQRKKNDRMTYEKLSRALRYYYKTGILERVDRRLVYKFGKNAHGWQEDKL
To be noted: protein: recombinant; tags: N-terminal GST; dsDNA, one strand shown. In outline:
as §1

In assay [17] the target is T12, ETV3 (Homo sapiens, UniProt P41162-2 1-143).
T12 sequence: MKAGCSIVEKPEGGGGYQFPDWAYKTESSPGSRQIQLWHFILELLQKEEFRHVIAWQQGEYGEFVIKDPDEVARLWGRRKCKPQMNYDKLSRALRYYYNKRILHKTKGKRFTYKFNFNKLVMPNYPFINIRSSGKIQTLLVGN
The following applies: protein: recombinant; tags: N-terminal GST; dsDNA, one strand shown. In outline:
as §1

The target of assay [18] is ETV6 (Homo sapiens, UniProt P41212 1-452). To be noted: protein: recombinant; tags: N-terminal GST; dsDNA, one strand shown. In outline:
as §1

Chain of ETV1 (P50549 whole entry): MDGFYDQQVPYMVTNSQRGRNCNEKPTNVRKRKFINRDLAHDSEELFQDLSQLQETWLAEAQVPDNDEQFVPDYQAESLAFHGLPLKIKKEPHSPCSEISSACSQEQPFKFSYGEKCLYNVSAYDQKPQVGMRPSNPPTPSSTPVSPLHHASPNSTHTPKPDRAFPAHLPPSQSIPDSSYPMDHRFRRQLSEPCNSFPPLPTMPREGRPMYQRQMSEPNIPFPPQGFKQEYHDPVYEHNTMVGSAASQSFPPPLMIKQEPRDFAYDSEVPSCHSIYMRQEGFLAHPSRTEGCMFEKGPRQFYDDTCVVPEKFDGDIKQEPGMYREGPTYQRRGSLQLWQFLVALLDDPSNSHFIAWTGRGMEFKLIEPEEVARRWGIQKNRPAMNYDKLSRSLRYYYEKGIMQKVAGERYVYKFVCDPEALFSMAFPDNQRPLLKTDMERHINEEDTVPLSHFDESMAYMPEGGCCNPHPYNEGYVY
Chain of ELF4 (Q99607 whole entry): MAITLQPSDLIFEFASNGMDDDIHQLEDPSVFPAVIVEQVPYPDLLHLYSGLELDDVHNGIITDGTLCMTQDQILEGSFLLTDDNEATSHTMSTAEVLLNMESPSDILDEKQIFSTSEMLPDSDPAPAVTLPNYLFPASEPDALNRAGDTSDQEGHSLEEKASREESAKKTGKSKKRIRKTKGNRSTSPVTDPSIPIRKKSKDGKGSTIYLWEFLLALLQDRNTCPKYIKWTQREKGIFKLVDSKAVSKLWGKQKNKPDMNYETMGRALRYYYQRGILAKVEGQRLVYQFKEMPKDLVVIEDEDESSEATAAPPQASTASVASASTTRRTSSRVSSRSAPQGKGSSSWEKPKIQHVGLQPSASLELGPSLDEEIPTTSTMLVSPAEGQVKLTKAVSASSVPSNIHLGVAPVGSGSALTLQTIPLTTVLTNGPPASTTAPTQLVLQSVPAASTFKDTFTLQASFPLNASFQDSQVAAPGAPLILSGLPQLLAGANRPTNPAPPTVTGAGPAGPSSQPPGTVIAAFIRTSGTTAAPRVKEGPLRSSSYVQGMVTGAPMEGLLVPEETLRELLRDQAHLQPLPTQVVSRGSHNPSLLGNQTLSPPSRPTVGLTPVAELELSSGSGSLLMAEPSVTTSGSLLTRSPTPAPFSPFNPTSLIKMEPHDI
Chain of ETV5 (P41161 whole entry): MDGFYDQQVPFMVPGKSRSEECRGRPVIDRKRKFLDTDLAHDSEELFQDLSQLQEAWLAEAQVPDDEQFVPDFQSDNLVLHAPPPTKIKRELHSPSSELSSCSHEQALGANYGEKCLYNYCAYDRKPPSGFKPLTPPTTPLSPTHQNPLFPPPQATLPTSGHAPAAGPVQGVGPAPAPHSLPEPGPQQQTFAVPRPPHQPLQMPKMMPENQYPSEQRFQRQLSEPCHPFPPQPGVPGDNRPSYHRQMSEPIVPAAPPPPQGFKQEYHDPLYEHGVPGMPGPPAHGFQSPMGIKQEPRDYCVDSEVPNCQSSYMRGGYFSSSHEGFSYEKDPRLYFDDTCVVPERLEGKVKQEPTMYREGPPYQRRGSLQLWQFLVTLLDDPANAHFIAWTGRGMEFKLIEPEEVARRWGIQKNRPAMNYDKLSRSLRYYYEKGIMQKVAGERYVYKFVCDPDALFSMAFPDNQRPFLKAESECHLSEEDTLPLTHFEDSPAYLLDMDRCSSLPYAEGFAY
Chain of ETV6 (P41212 whole entry): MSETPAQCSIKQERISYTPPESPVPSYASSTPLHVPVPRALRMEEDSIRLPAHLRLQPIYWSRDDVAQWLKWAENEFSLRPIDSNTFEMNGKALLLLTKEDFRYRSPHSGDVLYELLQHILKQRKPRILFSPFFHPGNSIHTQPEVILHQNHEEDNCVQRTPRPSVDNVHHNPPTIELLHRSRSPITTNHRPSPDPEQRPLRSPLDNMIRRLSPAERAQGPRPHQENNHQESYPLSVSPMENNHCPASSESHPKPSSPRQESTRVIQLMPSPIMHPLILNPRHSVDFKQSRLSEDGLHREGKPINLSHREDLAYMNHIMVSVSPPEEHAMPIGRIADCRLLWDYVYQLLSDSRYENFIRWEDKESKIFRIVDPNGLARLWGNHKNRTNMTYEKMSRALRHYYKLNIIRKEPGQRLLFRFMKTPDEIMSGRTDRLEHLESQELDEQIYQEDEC
Chain of HSF1 (Q00613 whole entry): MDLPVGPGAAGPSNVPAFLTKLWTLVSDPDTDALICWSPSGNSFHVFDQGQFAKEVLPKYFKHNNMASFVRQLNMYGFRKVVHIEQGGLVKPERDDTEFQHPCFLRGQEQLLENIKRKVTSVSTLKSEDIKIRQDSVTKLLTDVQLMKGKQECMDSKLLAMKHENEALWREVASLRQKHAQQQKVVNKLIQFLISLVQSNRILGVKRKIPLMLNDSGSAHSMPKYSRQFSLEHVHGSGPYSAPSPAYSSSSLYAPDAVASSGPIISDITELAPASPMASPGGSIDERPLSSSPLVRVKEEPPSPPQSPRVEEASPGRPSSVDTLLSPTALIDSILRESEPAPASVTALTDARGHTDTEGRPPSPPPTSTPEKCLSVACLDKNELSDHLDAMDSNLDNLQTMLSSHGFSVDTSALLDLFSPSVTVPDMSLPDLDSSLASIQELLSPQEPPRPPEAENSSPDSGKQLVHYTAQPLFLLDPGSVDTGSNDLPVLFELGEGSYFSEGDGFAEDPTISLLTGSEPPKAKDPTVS
Chain of CRX (O43186 whole entry): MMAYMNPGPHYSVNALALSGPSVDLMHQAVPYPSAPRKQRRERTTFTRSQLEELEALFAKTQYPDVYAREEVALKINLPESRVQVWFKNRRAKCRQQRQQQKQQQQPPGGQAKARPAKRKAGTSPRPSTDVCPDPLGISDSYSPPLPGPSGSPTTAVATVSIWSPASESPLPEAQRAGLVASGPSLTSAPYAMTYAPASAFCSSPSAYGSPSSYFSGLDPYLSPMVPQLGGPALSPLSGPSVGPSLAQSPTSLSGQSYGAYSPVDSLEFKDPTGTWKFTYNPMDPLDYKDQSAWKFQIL

On to TAAACG, for which the binding signal in assay [1] was 1.12 fold enrichment (6-mer frequency, TF over GST control); in assay [2], 1.07 fold enrichment (6-mer frequency, TF over GST control); in assay [3], 1.19 fold enrichment (6-mer frequency, TF over GST control); in [4] it was 1.05 fold enrichment (6-mer frequency, TF over GST control); in assay [5], 1.13 fold enrichment (6-mer frequency, TF over GST control); in assay [6], 1.2 fold enrichment (6-mer frequency, TF over GST control). For the same sequence, the binding signal in assay [7] is 1.09 fold enrichment (6-mer frequency, TF over GST control); in assay [8], 1.07 fold enrichment (6-mer frequency, TF over GST control); in assay [9], 1.44 fold enrichment (6-mer frequency, TF over GST control); in [10], 1.13 fold enrichment (6-mer frequency, TF over GST control); in [11], 1.11 fold enrichment (6-mer frequency, TF over GST control); in assay [12], 1.07 fold enrichment (6-mer frequency, TF over GST control). Further, the binding signal in [13] is 1.16 fold enrichment (6-mer frequency, TF over GST control); in assay [14], 1.11 fold enrichment (6-mer frequency, TF over GST control); in [15] it was 1.1 fold enrichment (6-mer frequency, TF over GST control); in assay [16], 1.1 fold enrichment (6-mer frequency, TF over GST control); in assay [17], 1.15 fold enrichment (6-mer frequency, TF over GST control); in assay [18], 1.14 fold enrichment (6-mer frequency, TF over GST control).
